From PubChem BioAssay (NCI)
About 79,000 compounds went through this panel and 15% of them were active in at least one assay; those are over-represented in the sample as a whole. Activity calls are given as the source filed them. Rule as the data show it: active = growth inhibition above about 70%; inactive = the rest.

How the values were obtained:
[1] = NCI Yeast Anticancer Drug Screen. Data for the rad52 strain (AID 147);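 also: 0% = growth of vehicle-treated control cultures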; conditions: S. cerevisiae rad52 mutant growth inhibition, active compounds read high
Outline: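 Inhibition of yeast growth, referenced to vehicle controls, was the measured output for a strain with defective DNA damage repair.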

[2] = NCI Yeast Anticancer Drug Screen. Data for the wt1 strain (AID 149);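 also: 0% = growth of vehicle-treated wt1 cultures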; conditions: S. cerevisiae wt1 strain (SPY 50644) growth inhibition, active compounds read high
Outline: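 Compounds are added to wt1 yeast cultures. Growth is then measured. Inhibition is expressed relative to vehicle-treated controls.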

[3] = NCI Yeast Anticancer Drug Screen. Data for the rad50EPP+ strain (AID 151);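 also: 0% = growth of vehicle-treated control cultures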; conditions: S. cerevisiae rad50 mutant strain, active compounds read high
Outline: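 Genetically defined yeast (rad50EPP+, DNA damage repair alteration) is grown with compound, and inhibition of growth is expressed relative to vehicle-treated controls.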

[4] = NCI Yeast Anticancer Drug Screen. Data for the mgt1 strain (AID 153); conditions: S. cerevisiae mgt1 mutant growth inhibition, active compounds read high
Outline: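 In the mgt1 strain, test compounds were added and growth inhibition was determined relative to vehicle-treated controls.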

[5] = NCI Yeast Anticancer Drug Screen. Data for the rad50 strain (AID 155);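 also: 0% = growth of vehicle-only cultures of the same strain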; conditions: S. cerevisiae rad50 strain growth inhibition, active compounds read high
Outline: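 Inhibition values express reduced yeast growth in compound-treated cultures relative to vehicle-treated controls.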

[6] = NCI Yeast Anticancer Drug Screen. Data for the mec2-1 strain (AID 157); conditions: S. cerevisiae mec2-1 strain, active compounds read high
Outline: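 Each compound was tested on mec2-1 yeast, a strain altered in DNA damage repair or cell cycle control. Growth inhibition is reported relative to vehicle.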

[7] = NCI Yeast Anticancer Drug Screen. Data for the rad14 strain (AID 159);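 also: 0% = growth of vehicle-treated control cultures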; conditions: S. cerevisiae rad14 strain growth inhibition, active compounds read high
Outline: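 A mutant yeast strain defective in DNA damage repair is treated with compound; inhibition of its growth is scored against untreated, vehicle-exposed cultures.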

[8] = NCI Yeast Anticancer Drug Screen. Data for the sgs1 mgt1 strain (AID 161);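 also: 0% = growth of cultures given vehicle only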; conditions: S. cerevisiae sgs1 mgt1 strain, active compounds read high
Outline: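 Mutant yeast exposed to compound; growth scored against vehicle-only wells.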

[9] = NCI Yeast Anticancer Drug Screen. Data for the CLN2oe strain (AID 163);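 also: 0% = growth of vehicle-only control cultures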; conditions: S. cerevisiae CLN2oe strain, active compounds read high
Outline: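 First, the altered yeast strain was treated with each compound; second, its growth was measured; finally, inhibition was derived by comparison with vehicle controls.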

[10] = NCI Yeast Anticancer Drug Screen. Data for the cln2 rad14 strain (AID 165);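 also: 0% = growth equal to vehicle treated cultures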; conditions: S. cerevisiae cln2 rad14 strain, active compounds read high
Outline: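 Test compounds were added to cln2 rad14 yeast cultures; inhibition of growth was then determined by comparison with vehicle treatment.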

[11] = NCI Yeast Anticancer Drug Screen. Data for the bub3 strain (AID 167); conditions: S. cerevisiae bub3 mutant strain, active compounds read high
Outline: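 Steps: expose the mutant yeast strain to compound; grow alongside vehicle-treated cultures; measure growth; express inhibition against the vehicle cultures.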

[12] = NCI Yeast Anticancer Drug Screen. Data for the wt2 strain (AID 169);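 also: 0% = growth of vehicle-treated yeast cultures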; conditions: S. cerevisiae wt2 strain growth inhibition, active compounds read high
Outline: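 The panel's yeast strains carry defined changes in DNA repair or cell cycle genes. Each strain is grown with compound, and growth loss is scored relative to vehicle.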

[13] = NCI Yeast Anticancer Drug Screen. Data for the mlh1 strain (AID 171);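 also: 0% = growth of vehicle-treated control cultures of the same strain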; conditions: S. cerevisiae mlh1 strain growth inhibition, active compounds read high
Outline: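 Inhibition values reflect reduced yeast growth in the presence of compound, referenced to vehicle controls, using a strain chosen for its alteration in DNA repair or cell cycle control.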

[14] = NCI Yeast Anticancer Drug Screen. Data for the sgs1 strain (AID 173);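 also: 0% = growth of vehicle-only control cultures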; conditions: S. cerevisiae sgs1 mutant, active compounds read high
Outline: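 Vehicle-treated cultures served as reference for growth inhibition of a yeast strain altered in DNA damage repair or cell cycle control after compound exposure.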

[15] = NCI Yeast Anticancer Drug Screen. Data for the mlh1 rad18 strain (AID 175); conditions: S. cerevisiae mlh1 rad18 strain growth inhibition, active compounds read high
Outline: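 Inhibition values reflect reduced growth of mutant yeast versus vehicle-treated controls following compound exposure; the mutations affect DNA damage repair.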

[16] = NCI Yeast Anticancer Drug Screen. Data for the rad18 strain (AID 177); conditions: S. cerevisiae rad18 mutant growth inhibition, active compounds read high
Outline: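 Steps: expose repair-mutant yeast to compound; measure growth; express as inhibition relative to vehicle control.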

[17] = at 5.0 µM (retest, dose inferred, filed as 0.5)
[18] = at 50.0 µM (retest, dose inferred, filed as 5.0)

Measured: growth inhibition

CCCCS/C(=C(/C#N)C(N)=O)c1cc2c([nH]1)CCCC2
inactive: [1]; at 1.2 µM 24% | [1]; at 3.7 µM 26% | [1]; at 11.0 µM 33% | [1]; at 33.0 µM 40% | [2]; at 1.2 µM -9% | [2]; at 3.7 µM 0% | [2]; at 11.0 µM -8% | [2]; at 33.0 µM -12% | [2]; at 100.0 µM 56% | [3]; at 1.2 µM 11% | [3]; at 3.7 µM 13% | [3]; at 11.0 µM 11% | [3]; at 33.0 µM 22% | [3]; at 100.0 µM 31% | [4]; at 1.2 µM -7% | [4]; at 3.7 µM -21% | [4]; at 11.0 µM -21% | [4]; at 33.0 µM -14% | [4]; at 100.0 µM 49% | [5]; at 1.2 µM 25% | [5]; at 3.7 µM 23% | [5]; [17] 16% | [5]; at 11.0 µM 24% | [5]; at 33.0 µM 28% | [5]; [18] 30% | [5]; at 50.0 µM 41.2% | [5]; at 100.0 µM 48% | [6]; at 1.2 µM -8% | [6]; at 3.7 µM -22% | [6]; [17] -1% | [6]; at 11.0 µM -17% | [6]; at 33.0 µM -34% | [6]; [18] 13% | [6]; at 50.0 µM 62.4% | [6]; at 100.0 µM 52% | [7]; at 1.2 µM -11% | [7]; at 3.7 µM -9% | [7]; at 11.0 µM -13% | [7]; at 33.0 µM -16% | [7]; at 100.0 µM 62% | [8]; [17] 9% | [8]; [18] 31% | [8]; at 50.0 µM 60.5% | [9]; at 1.2 µM -21% | [9]; at 3.7 µM -19% | [9]; at 11.0 µM -18% | [9]; at 33.0 µM -32% | [9]; at 100.0 µM 56% | [10]; [17] 8% | [10]; [18] 24% | [10]; at 50.0 µM 54.2% | [11]; at 1.2 µM -37% | [11]; at 3.7 µM -36% | [11]; [17] 4% | [11]; at 11.0 µM -30% | [11]; at 33.0 µM -6% | [12]; at 1.2 µM -13% | [12]; at 3.7 µM -17% | [12]; at 11.0 µM -16% | [12]; at 33.0 µM 6% | [13]; at 1.2 µM -13% | [13]; at 3.7 µM -19% | [13]; at 11.0 µM -30% | [13]; at 33.0 µM -36% | [13]; at 100.0 µM 54% | [14]; at 1.2 µM 12% | [14]; at 3.7 µM 17% | [14]; at 11.0 µM 18% | [14]; at 33.0 µM 22% | [15]; [17] 13% | [15]; [18] 46% | [15]; at 50.0 µM -32.3% | [16]; at 1.2 µM 0% | [16]; at 3.7 µM -13% | [16]; at 11.0 µM -24% | [16]; at 33.0 µM -19% | [16]; at 100.0 µM 44%
active: [1]; at 100.0 µM 72% | [11]; [18] 71% | [11]; at 50.0 µM 83.5% | [11]; at 100.0 µM 81% | [12]; at 100.0 µM 98% | [14]; at 100.0 µM 72%

C=COC(=O)N[C@H]1CCc2cc(OC)c(OC)c(OC)c2-c2ccc(SC)c(=O)cc21
active: [1]; at 100.0 µM 75% | [5]; at 100.0 µM 88% | [6]; at 100.0 µM 73% | [7]; at 100.0 µM 93% | [9]; at 100.0 µM 80% | [12]; at 100.0 µM 76% | [13]; at 100.0 µM 84% | [14]; at 100.0 µM 73% | [16]; at 100.0 µM 75%
inactive: [1]; at 1.2 µM -2% | [1]; at 3.7 µM 1% | [1]; at 11.0 µM 6% | [1]; at 33.0 µM 14% | [2]; at 1.2 µM -2% | [2]; at 3.7 µM -2% | [2]; at 11.0 µM -3% | [2]; at 33.0 µM -2% | [2]; at 100.0 µM 18% | [3]; at 1.2 µM -8% | [3]; at 3.7 µM -2% | [3]; at 11.0 µM -3% | [3]; at 33.0 µM -6% | [3]; at 100.0 µM -2% | [4]; at 1.2 µM -5% | [4]; at 3.7 µM -8% | [4]; at 11.0 µM -4% | [4]; at 33.0 µM 13% | [4]; at 100.0 µM 64% | [5]; at 1.2 µM 1% | [5]; at 3.7 µM 4% | [5]; [17] -6% | [5]; at 11.0 µM 10% | [5]; at 33.0 µM 20% | [5]; [18] 34% | [5]; at 50.0 µM 38.5% | [6]; at 1.2 µM -5% | [6]; at 3.7 µM -4% | [6]; [17] -9% | [6]; at 11.0 µM -5% | [6]; at 33.0 µM 2% | [6]; [18] 41% | [6]; at 50.0 µM 30.9% | [7]; at 1.2 µM -1% | [7]; at 3.7 µM -1% | [7]; at 11.0 µM 6% | [7]; at 33.0 µM 19% | [8]; [17] -9% | [8]; [18] 42% | [8]; at 50.0 µM 38% | [9]; at 1.2 µM -4% | [9]; at 3.7 µM -2% | [9]; at 11.0 µM -12% | [9]; at 33.0 µM -10% | [10]; [17] 3% | [10]; [18] 6% | [10]; at 50.0 µM 20.4% | [11]; at 1.2 µM -3% | [11]; at 3.7 µM -6% | [11]; [17] -3% | [11]; at 11.0 µM -6% | [11]; at 33.0 µM 4% | [11]; [18] 67% | [11]; at 50.0 µM 34.2% | [11]; at 100.0 µM 58% | [12]; at 1.2 µM -3% | [12]; at 3.7 µM -4% | [12]; at 11.0 µM -3% | [12]; at 33.0 µM 1% | [13]; at 1.2 µM 1% | [13]; at 3.7 µM -1% | [13]; at 11.0 µM 0% | [13]; at 33.0 µM 12% | [14]; at 1.2 µM -2% | [14]; at 3.7 µM -3% | [14]; at 11.0 µM 1% | [14]; at 33.0 µM 14% | [15]; [17] -8% | [15]; [18] 30% | [15]; at 50.0 µM 29.1% | [16]; at 1.2 µM -2% | [16]; at 3.7 µM 0% | [16]; at 11.0 µM 3% | [16]; at 33.0 µM 13%
